This note sets out measurements from PubChem BioAssay (NCI).

This is part of a sample that, as a whole, favours compounds with a hit. Of some 79,000 tested, about 15% had one in any assay. Unmarked numbers belong to inactive results. Activity calls are given as the source filed them. No stated cut-off is given here; in the data, active means growth inhibition above about 70%; inactive means the rest.

Assay [1] is described as follows: NCI Yeast Anticancer Drug Screen. Data for the rad50 strain (AID 155).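 Further: 0% = growth of vehicle-only cultures of the same strain.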 The note with it: S. cerevisiae rad50 strain growth inhibition, active compounds read high. A digest of the protocol: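 A DNA repair-deficient yeast mutant serves as the test organism; compound-induced growth inhibition is calculated against vehicle-treated cells.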
Assay [2] is described as follows: NCI Yeast Anticancer Drug Screen. Data for the mec2-1 strain (AID 157). The note with it: S. cerevisiae mec2-1 strain, active compounds read high. A digest of the protocol:
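Yeast mec2-1 mutant treated with compound. Readout: growth inhibition vs vehicle controls.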

The nature of assay [3]: NCI Yeast Anticancer Drug Screen. Data for the sgs1 mgt1 strain (AID 161).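 Further: 0% = growth of cultures given vehicle only.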 The note with it: S. cerevisiae sgs1 mgt1 strain, active compounds read high. In short, it runs like this: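 Genetically altered yeast, compound exposure, growth inhibition relative to vehicle.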
Assay [4] in a line: NCI Yeast Anticancer Drug Screen. Data for the cln2 rad14 strain (AID 165).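 Further: 0% = growth equal to vehicle treated cultures.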 The conditions noted are these: S. cerevisiae cln2 rad14 strain, active compounds read high. A digest of the protocol:
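cln2 rad14 yeast strain; compound exposure; growth inhibition read vs vehicle controls.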

A short description of assay [5]: NCI Yeast Anticancer Drug Screen. Data for the bub3 strain (AID 167). The note with it: S. cerevisiae bub3 mutant strain, active compounds read high. A digest of the protocol:
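Inhibition values come from growth of compound-treated mutant yeast normalised to vehicle-treated controls.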

A short description of assay [6]: NCI Yeast Anticancer Drug Screen. Data for the mlh1 rad18 strain (AID 175). The conditions noted are these: S. cerevisiae mlh1 rad18 strain growth inhibition, active compounds read high. In short, it runs like this:
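Yeast w/ defined DNA-repair lesions; compound exposure; growth vs vehicle controls → % inhibition.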

[7] abbreviates: at 5.0 µM (retest, dose inferred, filed as 0.5).
Where [8] appears, read: at 50.0 µM (retest, dose inferred, filed as 5.0).

For the molecule `CCOC(=O)C1=C(C)NC2=C(C(=O)N(c3ccccc3)C2c2ccccc2)C1c1ccccc1` (configuration not stated), the growth inhibition in assay [1] (setting [7]) was 5%; in assay [1] (setting [8]) it was 5%; in assay [1] (at 50.0 µM) it was 72.5% (active); in assay [2] (setting [7]), 9%; in assay [2] (setting [8]) it was 9%; in assay [2] (at 50.0 µM) it was 56.4%. The growth inhibition is 3% in assay [3] (setting [7]); 3% in assay [3] (setting [8]); 63.1% in assay [3] (at 50.0 µM); -11% in assay [4] (setting [7]); -11% in assay [4] (setting [8]); 65.6% in assay [4] (at 50.0 µM). Besides, the growth inhibition in assay [5] (setting [7]) is -7%; in assay [5] (setting [8]) it was -7%; in assay [5] (at 50.0 µM), 49.2%; in assay [6] (setting [7]) it was 8%; in assay [6] (setting [8]), 8%; in assay [6] (at 50.0 µM) it was 54.1%.

As to `COc1ccc(C2COc3c(ccc(O)c3O)C2)cc1OC` (configuration not stated), the growth inhibition in assay [1] (setting [7]) was -14%; in assay [1] (setting [8]), 28%; in assay [1] (at 50.0 µM), 25.2%; in assay [2] (setting [7]) it was 1%; in assay [2] (setting [8]), 55%; in assay [2] (at 50.0 µM), 43.6%. In addition, the growth inhibition in assay [3] (setting [7]) is -3%; in assay [3] (setting [8]), 66%; in assay [3] (at 50.0 µM), 40.1%; in assay [4] (setting [7]), 0%; in assay [4] (setting [8]) it was 41%; in assay [4] (at 50.0 µM), 55.7%. Moreover, the growth inhibition in assay [5] (setting [7]) is 0%; in assay [5] (setting [8]), 26%; in assay [5] (at 50.0 µM), 32.9%; in assay [6] (setting [7]), 0%; in assay [6] (setting [8]), 74% (active); in assay [6] (at 50.0 µM) it was 40.2%.

On to `O=C(O)C(O)Cc1ccc(O)cc1` (configuration not stated), for which the growth inhibition in assay [1] (setting [7]) was -150%; in assay [1] (setting [8]), -144%; in assay [1] (at 50.0 µM), -3.2%; in assay [2] (setting [7]), -46%; in assay [2] (setting [8]) it was -51%; in assay [2] (at 50.0 µM), 1.1%. Moreover, the growth inhibition in assay [3] (setting [7]) was -61%; in assay [3] (setting [8]) it was -61%; in assay [3] (at 50.0 µM), 3.7%; in assay [4] (setting [7]), -62%; in assay [4] (setting [8]), -69%; in assay [4] (at 50.0 µM), 39.2%. The growth inhibition is -70% in assay [5] (setting [7]); -86% in assay [5] (setting [8]); -13.3% in assay [5] (at 50.0 µM); -140% in assay [6] (setting [7]); -122% in assay [6] (setting [8]); -6.4% in assay [6] (at 50.0 µM).

As for `O=C1CCS(=O)(=O)c2ccccc21`, the growth inhibition in assay [1] (setting [7]) was 21%; in assay [1] (setting [8]), 100% (active); in assay [1] (at 50.0 µM), 91.2% (active); in assay [2] (setting [7]), -2%; in assay [2] (setting [8]), 99% (active); in assay [2] (at 50.0 µM) it was 65.4%. For the same molecule, the growth inhibition in assay [3] (setting [7]) is 24%; in assay [3] (setting [8]), 99% (active); in assay [3] (at 50.0 µM), 57.7%; in assay [4] (setting [7]), 3%; in assay [4] (setting [8]), 94% (active); in assay [4] (at 50.0 µM), 36.9%. Also, the growth inhibition is 34% in assay [5] (setting [7]); 99% (active) in assay [5] (setting [8]); 33.4% in assay [5] (at 50.0 µM); 36% in assay [6] (setting [7]); 99% (active) in assay [6] (setting [8]); 64% in assay [6] (at 50.0 µM).

In the case of `Cc1nn(C(=O)c2ccccc2O)c2c1C(c1ccco1)SC(N)=N2` (configuration not stated), the growth inhibition is -6% in assay [1] (setting [7]); 65% in assay [1] (setting [8]); 67.5% in assay [1] (at 50.0 µM); 11% in assay [2] (setting [7]); 59% in assay [2] (setting [8]); 38.8% in assay [2] (at 50.0 µM). Moreover, the growth inhibition was 8% in assay [3] (setting [7]); 64% in assay [3] (setting [8]); 57% in assay [3] (at 50.0 µM); 10% in assay [4] (setting [7]); 52% in assay [4] (setting [8]); 43.6% in assay [4] (at 50.0 µM). Besides, the growth inhibition is 7% in assay [5] (setting [7]); 86% (active) in assay [5] (setting [8]); 69% in assay [5] (at 50.0 µM); 11% in assay [6] (setting [7]); 86% (active) in assay [6] (setting [8]); 59.3% in assay [6] (at 50.0 µM).

With `CCOC(=O)c1ccc(N=Cc2cc(Cl)cc(Cl)c2O)cc1`, the growth inhibition in assay [1] (setting [7]) was 67%; in assay [1] (setting [8]), 99% (active); in assay [1] (at 50.0 µM) it was 86.7% (active); in assay [2] (setting [7]), 72% (active); in assay [2] (setting [8]), 100% (active); in assay [2] (at 50.0 µM), 88.5% (active). Also, the growth inhibition in assay [3] (setting [7]) is 28%; in assay [3] (setting [8]) it was 84% (active); in assay [3] (at 50.0 µM) it was 91% (active); in assay [4] (setting [7]), 37%; in assay [4] (setting [8]) it was 85% (active); in assay [4] (at 50.0 µM), 78.9% (active). Besides, the growth inhibition in assay [5] (setting [7]) is 62%; in assay [5] (setting [8]), 96% (active); in assay [5] (at 50.0 µM), 87.2% (active); in assay [6] (setting [7]), 52%; in assay [6] (setting [8]), 100% (active); in assay [6] (at 50.0 µM), 84.5% (active).

`N#CSc1ccc(O)cc1`: the growth inhibition in assay [1] (setting [7]) is 0%; in assay [1] (setting [8]), 95% (active); in assay [1] (at 50.0 µM), 94.3% (active); in assay [2] (setting [7]), 1%; in assay [2] (setting [8]), 97% (active); in assay [2] (at 50.0 µM), 96.2% (active). Moreover, the growth inhibition was 4% in assay [3] (setting [7]); 97% (active) in assay [3] (setting [8]); 92.6% (active) in assay [3] (at 50.0 µM); 3% in assay [4] (setting [7]); 97% (active) in assay [4] (setting [8]); 93.8% (active) in assay [4] (at 50.0 µM). The growth inhibition was 0% in assay [5] (setting [7]); 96% (active) in assay [5] (setting [8]); 96.4% (active) in assay [5] (at 50.0 µM); 1% in assay [6] (setting [7]); 95% (active) in assay [6] (setting [8]); 93.3% (active) in assay [6] (at 50.0 µM).

Turning to `OCCN=Cc1cccs1`, the growth inhibition in assay [1] (setting [7]) is 1%; in assay [1] (setting [8]), 3%; in assay [1] (at 50.0 µM), 8.85%; in assay [2] (setting [7]) it was -2%; in assay [2] (setting [8]) it was 5%; in assay [2] (at 50.0 µM) it was 2.8%. Besides, the growth inhibition in assay [3] (setting [7]) was -1%; in assay [3] (setting [8]), 2%; in assay [3] (at 50.0 µM), 2.05%; in assay [4] (setting [7]), 0%; in assay [4] (setting [8]), 1%; in assay [4] (at 50.0 µM) it was 13.7%. In addition, the growth inhibition in assay [5] (setting [7]) is 1%; in assay [5] (setting [8]), 2%; in assay [5] (at 50.0 µM), 8.25%; in assay [6] (setting [7]) it was -25%; in assay [6] (setting [8]) it was 5%; in assay [6] (at 50.0 µM), 3.4%.

In the case of `Cc1cccc(NC(=O)C(=O)C(C2OC(=O)c3ccccc32)[N+](=O)[O-])c1C` (configuration not stated), the growth inhibition in assay [1] (setting [7]) was 8%; in assay [1] (setting [8]), 69%; in assay [1] (at 50.0 µM), 85.4% (active); in assay [2] (setting [7]) it was -24%; in assay [2] (setting [8]), 82% (active); in assay [2] (at 50.0 µM) it was 86.8% (active). The growth inhibition in assay [3] (setting [7]) is 9%; in assay [3] (setting [8]), 75% (active); in assay [3] (at 50.0 µM), 87.7% (active); in assay [4] (setting [7]) it was 27%; in assay [4] (setting [8]) it was 79% (active); in assay [4] (at 50.0 µM), 90.4% (active). Further, the growth inhibition was -13% in assay [5] (setting [7]); 92% (active) in assay [5] (setting [8]); 88.3% (active) in assay [5] (at 50.0 µM); -21% in assay [6] (setting [7]); 89% (active) in assay [6] (setting [8]); 83.3% (active) in assay [6] (at 50.0 µM).
